Consider 40 compounds from the supplement of paper PMC10981050.

Counter-ions that a name gives are not always drawn.

For the assay, the system named is MARIMO. Nature of the assay: cell viability relative to vehicle control; higher = less cytotoxic. The note with it: 10 µM; SRSF2 genotype: SRSF2 P95H/wt. The method in brief: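 Screening covered the Selleck bioactive, kinase and epigenetic probe libraries, less identity-inconsistent compounds, on CRISPR-edited mutant clones and isogenic wild-type clones of four leukaemia lines. Cells, at 2000 per well in 50 µL medium, received a single 10 µM acoustically dispensed dose. After 48 h the supernatant was removed and CellTiter-Glo luminescence was read. Viability was analysed in Genedata Screener as percent of the on-plate vehicle control.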
As for `Cc1cc(C)c(-c2csc(NC(=O)c3ccccc3)n2)c(C)c1`, the cell viability was determined as 35.1%.
With `O=C(/C=C/c1ccc(O[C@@H]2O[C@H](CO)[C@@H](O)[C@H](O)[C@H]2O)cc1)c1ccc(O)cc1O` [Isoliquiritin], the cell viability is 103%.
The result for `COc1ccc(-c2oc3c(CC=C(C)C)c(O)cc(O)c3c(=O)c2O[C@@H]2O[C@@H](C)[C@H](O)[C@@H](O)[C@H]2O)cc1` [Baohuoside I] reads 94.6%.
In the case of `CCCCCCCCCC(=O)N[C@@H](Cc1c[nH]c2ccccc12)C(=O)N[C@H](CC(N)=O)C(=O)N[C@@H](CC(=O)O)C(=O)N[C@@H]1C(=O)NCC(=O)N[C@@H](CCCN)C(=O)N[C@@H](CC(=O)O)C(=O)N[C@H](C)C(=O)N[C@@H](CC(=O)O)C(=O)NCC(=O)N[C@H](CO)C(=O)N[C@@H]([C@H](C)CC(=O)O)C(=O)N[C@@H](CC(=O)c2ccccc2N)C(=O)O[C@@H]1C` [Daptomycin], the cell viability was determined as 94%.
For `c1ccc2occc2c1` [2,3-Benzofuran], the cell viability stood at 93.7%.
As to `O=C(O)CC(C(=O)O)n1c(O)c(C2=c3cc(Br)ccc3=NC2=O)sc1=S` (stereo not given), the cell viability was 97.7%.
The result for `CCN1CCN(c2cc3c(cc2F)c(=O)c(C(=O)O)cn3C2CC2)CC1` [Enrofloxacin] reads 108%; that for `COc1ccc2c(c1O)-c1c(O)c(OC)cc3c1[C@H](C2)[N+](C)(C)CC3` [Magnoflorine], 98%; that for `CC(=O)OCC(=O)[C@@]1(O)CC[C@H]2[C@@H]3CCC4=CC(=O)CC[C@]4(C)[C@@]3(F)[C@@H](O)C[C@@]21C` [Fludrocortisone acetate], 105%.
Under `NC(=O)NO` [Hydroxyurea (Cytodrox)] stands 97.5%; under `Nc1ncnc2c1nc(Br)n2[C@@H]1O[C@@H]2COP(=O)(O)O[C@H]2[C@H]1O` [8-Bromo-cAMP], 86.2%.
Under `Cc1cccc(Nc2nc(-c3ccncc3)cs2)c1` stands 49.3%.
Consider `CC12CCC(CC1)C(C)(C)O2` [Eucalyptol], for which the cell viability was found to be 101%.
In the case of `CCc1c(Cl)c(O)c(Cl)c(O)c1C(=O)O[C@H]1[C@H](O)[C@H](OC)[C@H](OC/C2=C\C=C\C[C@H](O)/C(C)=C/[C@H](CC)[C@@H](O[C@@H]3OC(C)(C)[C@@H](OC(=O)C(C)C)[C@H](O)[C@@H]3O)/C(C)=C/C(C)=C/C[C@@H]([C@@H](C)O)OC2=O)O[C@@H]1C` [Fidaxomicin], the cell viability amounted to 86.2%.
On to `CO[C@H]1/C=C/O[C@@]2(C)Oc3c(C)c(O)c4c(O)c(c(/C=N/N5CCN(C)CC5)c(O)c4c3C2=O)NC(=O)/C(C)=C\C=C\[C@H](C)[C@H](O)[C@@H](C)[C@@H](O)[C@@H](C)[C@H](OC(C)=O)[C@@H]1C` [Rifampin], for which the cell viability worked out at 99.9%.
As to `COc1ccc(C2CNC(=O)C2)cc1OC1CCCC1` (stereo not drawn) [S-(+)-Rolipram], the cell viability was determined as 102%.
The result for `C#C[C@]1(O)CC[C@H]2[C@@H]3CCc4cc(OC5CCCC5)ccc4[C@H]3CC[C@@]21C` [Quinestrol] reads 62.4%; that for `COc1cccc2cc(-c3nc([C@H]4CC[C@H](C(=O)O)CC4)n4ncnc(N)c34)[nH]c12`, 51.5%; that for `O=C(/C=C/c1ccc(O)c(O)c1)c1ccc(O)cc1O` [Butein], 52.6%.
For the compound `CN(C)c1ccc(C(=O)NCCCCCCC(=O)NO)cc1`, the cell viability came to 6.98%.
With `O=c1c2cc(O[C@@H]3O[C@H](CO)[C@@H](O)[C@H](O)[C@H]3O)c(O)cc2oc2cc(O)c([C@@H]3O[C@H](CO)[C@@H](O)[C@H](O)[C@H]3O)c(O)c12` [Neomangiferin], the cell viability is 93.8%.
Regarding `O=c1[nH]c(=O)n([C@H]2C[C@H](O)[C@@H](CO)O2)cc1/C=C/Br` [Brivudine], the cell viability was 101%.
For `Cc1c(C(=O)Nc2ccc(Oc3ccnc4[nH]cc(-c5ccccc5)c34)c(F)c2)c(=O)n(-c2ccc(F)cc2)n1C`, the cell viability worked out at 84.7%.
Consider `CC(=O)CCc1ccc(OC(C)=O)cc1` [Pherocon (4-(4-Acetoxyphenyl)-2-butanone)], for which the cell viability was found to be 103%.
Regarding `C[C@@H](N)[C@H]1CC[C@H](C(=O)Nc2ccncc2)CC1`, the cell viability turned out to be 93.7%.
For `COC(=O)C=Cc1ccc(O)c(OC)c1` [Ferulic acid methyl ester], the cell viability is 95.4%.
The result for `CN1C(N)=N[C@](C)(c2cc(NC(=O)c3ccc(F)cn3)ccc2F)CS1(=O)=O` [Verubecestat (MK-8931)] reads 88.9%; that for `C[C@H]1O[C@@H](Oc2c(-c3cc(O)c(O)c(O)c3)oc3cc(O)cc(O)c3c2=O)[C@@H](O)[C@@H](O)[C@@H]1O` [Myricitrin (Myricitrine)], 102%.
Under `O=C(O)C1=CO[C@@H](O[C@@H]2O[C@H](CO)[C@@H](O)[C@H](O)[C@H]2O)[C@H]2[C@@H]1C=C[C@]2(O)CO` [Monotropein] stands 101%.
Under `CNC(=O)[C@H](Cc1c[nH]c2ccccc12)NC(=O)[C@@H](CC(=O)NO)CC(C)C` [Ilomastat (GM6001, Galardin)] stands 95.7%; under `COC(c1ccccc1)(c1ccccc1)[C@H](Oc1nc(C)cc(C)n1)C(=O)O` [Ambrisentan], 95.2%.
For `COc1ccc2c3c1O[C@H]1C[C@@H](O)C=C[C@@]31CCN(C)C2` [Galanthamine], the cell viability amounted to 102%.
Under `CCC(=O)O[C@@H]1CC(=O)O[C@H](C)C/C=C/C=C/[C@H](O)[C@H](C)C[C@H](CC=O)[C@H](O[C@@H]2O[C@H](C)[C@@H](O[C@H]3C[C@@](C)(O)[C@@H](OC(=O)CC)[C@H](C)O3)[C@H](N(C)C)[C@H]2O)[C@H]1OC` [Midecamycin] stands 89.3%.
Under `O=C(O)CCc1ccc(O)cc1O` [Hydroumbellic acid] stands 95.6%; under `CCCn1/c(=N/C(=O)c2cccc(C(N)=O)c2)[nH]c2ccccc21` [Takinib], 98.8%; under `Cc1cc(F)c(Nc2ncnc3cc(OCc4ccccc4)ccc23)cc1O`, 73.6%.
As to `COc1ccc(NC(=O)c2ccc(C(=N)N(C)C)cc2)c(C(=O)Nc2ccc(Cl)cn2)c1` [Betrixaban maleate], the cell viability worked out at 86.5%.
Under `Cc1cn([C@H]2C=C[C@@H](CO)O2)c(=O)[nH]c1=O` [Stavudine] stands 95%; under `O=C1/C(=C/c2cccs2)CC/C1=C\c1cccs1`, 96.2%.
With `CN1CC(=O)N2[C@H](c3ccc4c(c3)OCO4)c3[nH]c4ccccc4c3C[C@@H]2C1=O` [Tadalafil (Cialis)], the cell viability is 98.5%.

A word on the cell viability: it is a read-out of living cells in per cent, often relative to untreated cells.
